Holding throughout (experiment): PBM binding z-score (relative to random genomic background probes); higher = stronger binding; sequences stand for … in GC…GCGATTGACAGCGTAGAATGAAGG
Assay [1] relates to FXR:RXRa (NR concentration 270 nM, RXRa partner concentration 90 nM). The gist of the method:
(§1)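 Random background probes are the reference for binding z-scores. These scores derive from regression-normalized fluorescence on custom Agilent 4×180K protein-binding microarrays incubated 1 h with ligand-free nuclear receptor dimers. Binding was detected with antibodies against each partner (one per run).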

The test system of assay [2] is LXRa:RXRa (NR concentration 270 nM, RXRa partner concentration 90 nM). The gist of the method: as §1
Assay [3] relates to LXRa homodimer (NR concentration 270 nM). The gist of the method:
as §1

Assay [4] has as its system LXRb:RXRa (NR concentration 270 nM, RXRa partner concentration 90 nM). The gist of the method: as §1
For assay [5], the system named is LXRb homodimer (NR concentration 270 nM). The gist of the method:
as §1

The subject of assay [6] is PPARa:RXRa (NR concentration 270 nM, RXRa partner concentration 90 nM). The gist of the method:
as §1

Assay [7] has as its system PPARg:RXRa (NR concentration 180 nM, RXRa partner concentration 90 nM). The gist of the method: as §1
Assay [8] relates to PPARg:RXRa 270nM:90nM, anti-RXR (NR concentration 270 nM, RXRa partner concentration 90 nM). The gist of the method:
as §1

The subject of assay [9] is PPARg:RXRa 30nM:10nM, anti-RXR (NR concentration 30 nM, RXRa partner concentration 10 nM). The gist of the method: as §1
Assay [10] concerns PPARg:RXRa 90nM:30nM, anti-RXR (NR concentration 90 nM, RXRa partner concentration 30 nM). The gist of the method:
as §1

The subject of assay [11] is PPARg:RXRa DBDmut IVT, anti-RXR (DBD mutation: RXRa K156A/R161A, NR concentration 270 nM, RXRa partner concentration 90 nM). The gist of the method:
as §1

Assay [12] deals with PPARg:RXRa IVT, anti-PPARg (NR concentration 270 nM, RXRa partner concentration 90 nM). The gist of the method:
as §1

The test system of assay [13] is PPARg DBDmut:RXRa IVT, anti-PPARg (DBD mutation: PPARg1 K132A/R137A, NR concentration 270 nM, RXRa partner concentration 90 nM). The gist of the method: as §1
For assay [14], the system named is PPARg DBDmut IVT, anti-PPARg (DBD mutation: PPARg1 K132A/R137A, NR concentration 270 nM). The gist of the method: as §1
For assay [15], the system named is PPARg homodimer (NR concentration 180 nM). The gist of the method: as §1
Assay [16] deals with PXR:RXRa (NR concentration 270 nM, RXRa partner concentration 90 nM). The gist of the method: as §1
The test system of assay [17] is PXR homodimer (NR concentration 270 nM). The gist of the method: as §1
The test system of assay [18] is RARa:RXR (NR concentration 270 nM, RXRa partner concentration 90 nM). The gist of the method: as §1
Assay [19] concerns RARa homodimer (NR concentration 270 nM). The gist of the method:
as §1

The test system of assay [20] is RARb:RXRa (NR concentration 270 nM, RXRa partner concentration 90 nM). The gist of the method: as §1

Consider CAAACTAGGTAAAGGTCAAAGTCGGTTTGTGCCA, for which the PBM binding z-score in [1] was 6.46; in assay [2], 6.21; in assay [3] it was 5.75; in assay [4] it was 5.55; in [5], 2.15; in assay [6] it was 6.23. The PBM binding z-score worked out at 7.83 in assay [7]; 7.43 in assay [8]; 6.03 in assay [9]; 7.54 in assay [10]; 6.36 in [11]; 6.65 in [12]. Further, the PBM binding z-score in [13] worked out at 4.01; in assay [14], 1.08; in assay [15], 4.48; in [16], 5.72; in assay [17], 2.28; in [18] it was 6.09. In addition, the values for the PBM binding z-score in assay [19] and in assay [20] were 1.6 and 4.99, respectively.

As to CATACAGGGTCAGCTAGGTCAGAGTAGGGACGGC, the PBM binding z-score in assay [1] worked out at 5.34; in [2], 3.88; in [3] it was 0.985; in [4], 3.24; in [5], 0.645; in assay [6] it was 4.72. The PBM binding z-score worked out at 4.42 in assay [7]; 3.93 in assay [8]; 0.846 in assay [9]; 2.42 in assay [10]; 1.85 in assay [11]; 3.37 in assay [12]. In addition, the PBM binding z-score in assay [13] turned out to be 1.35; in [14], 1.12; in assay [15], 3.26; in assay [16] it was 3.65; in assay [17], 1.7; in [18], 4.31. The PBM binding z-score was determined as 1.02 in [19] and 4.44 in assay [20].

As to CAAACTAGGTCAAAAGTCAAAGTCGAGCCAACCA, the PBM binding z-score in assay [1] was 4.73; in assay [2] it was 3.95; in assay [3], 0.814; in [4], 2.97; in [5], 0.644; in assay [6] it was 6.39. Further, the PBM binding z-score in assay [7] was determined as 11.9; in assay [8] it was 9.92; in [9] it was 9.77; in assay [10], 11; in assay [11], 8.48; in [12], 8.18. Further, the PBM binding z-score in [13] was 0.975; in assay [14], 1.19; in assay [15] it was 1.78; in assay [16] it was 2.68; in assay [17] it was -0.0368; in assay [18] it was 4.56. Further, the results for the PBM binding z-score in assay [19] and in [20] were 0.778 and 3.78, respectively.

ATATGTGGGTTAGCTGGGGTCATTCAGACTAGGC: the PBM binding z-score in assay [1] is 4.69; in assay [2] it was 5.5; in assay [3], 2.93; in assay [4] it was 4.93; in assay [5], 2.51; in assay [6], 5.09. Besides, the PBM binding z-score is 5.17 in assay [7]; 4.9 in assay [8]; 2.27 in assay [9]; 4.19 in assay [10]; 6.16 in assay [11]; 5.6 in assay [12]. Further, the PBM binding z-score in assay [13] worked out at 3.15; in assay [14], 2.88; in assay [15], 3.21; in [16], 6.47; in assay [17], 6.39; in [18], 5.9. Besides, the PBM binding z-score amounted to 1.64 in assay [19] and 2.96 in assay [20].

Regarding CCTATTAGTTGACCATAAGAGCAACCGAAGCTCG, the PBM binding z-score amounted to 0.554 in [1]; 0.617 in assay [2]; 1 in assay [3]; 0.594 in assay [4]; 1.16 in assay [5]; 0.283 in assay [6]. The PBM binding z-score in assay [7] is 0.521; in assay [8], 0.101; in assay [9], 0.292; in assay [10], -0.0122; in assay [11], 0.641; in [12], 0.0362. Besides, the PBM binding z-score in assay [13] turned out to be 0.382; in assay [14], 0.759; in [15], 2.08; in assay [16] it was 0.627; in assay [17], 0.992; in assay [18] it was 0.532. Also, the PBM binding z-score in [19] came out at 2.97; in [20] it was 0.667.

Consider CCGACTGGGGCAAGGTTACCAGAACGCACAGCCA, for which the PBM binding z-score in [1] is 0.168; in assay [2], 0.506; in assay [3] it was -0.288; in assay [4], 0.501; in assay [5] it was -1.15; in assay [6], 1.97. For the same sequence, the PBM binding z-score in assay [7] was determined as 2.79; in assay [8], 3.43; in assay [9], 0.792; in assay [10], 2.68; in assay [11], 2.21; in assay [12], 3.49. Further, the PBM binding z-score is -0.808 in [13]; -1.44 in assay [14]; 0.502 in [15]; 0.259 in [16]; 0.151 in assay [17]; 0.58 in [18]. Besides, the PBM binding z-score was -0.644 in [19] and 1.63 in [20].

These data come from the supplement of paper PMC6555819.
